ID4 SMM: binders of human ID4 protein, primary screen, biochemical, small molecule microarray, single point; Flag-ID4 binding, fluorescence F/B; calls only; 31,000 compounds, 1.2% hits; AID 624137, 2012; call rule not given here;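 note: a binder raises fluorescence above local background on the spot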
Target sequence (P47928 whole entry, looked up): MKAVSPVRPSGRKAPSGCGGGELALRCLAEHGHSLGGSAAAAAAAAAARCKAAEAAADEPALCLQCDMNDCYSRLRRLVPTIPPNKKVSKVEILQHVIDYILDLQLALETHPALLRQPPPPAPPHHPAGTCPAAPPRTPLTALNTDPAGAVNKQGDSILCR
mut p53 react: mutant p53 pathway re-activators, primary screen, cell-based, SW480, luciferase, single point, HTS. SW480 PUMA-promoter luciferase, p53 mutant reactivation. activation, % at 9.98 µM. 28,000 compounds, 1.5% hits; in the data active = activation above about 52%; inconclusive = no clear call, values can overlap the other calls
* = called active by the depositor; i = inactive; ? = inconclusive; nt = no result given; + = active, no number. Rows were chosen to be rich in hits. Some 2.2% of all compounds tested hit in one or more screens of this group.

SMILES	ID4 SMM	mut p53 react
OCC1(CO)COC(COc2ccccc2)=N1	+	2
C[C@@H]1CN([C@H](C)CO)C(=O)c2cc(NS(=O)(=O)c3cn(C)cn3)ccc2O[C@H]1CN(C)Cc1ccccc1	i	12
C[C@H](CO)N1C[C@H](C)[C@@H](CN(C)Cc2ccncc2)OCc2cn(nn2)CCCC1=O	i	2
Cc1ccc2nc(-c3ccc(NC(=O)C(C)Oc4ccc5c(C)cc(=O)oc5c4)cc3)sc2c1 (stereo not given)	i	77*
Cc1sc(NC(=O)c2cc(-c3ccccn3)nc3ccc(Cl)cc23)c(C(N)=O)c1C	i	-6
COc1ccc(NC(=O)NCCc2ccccc2OC)c(OC)c1	i	7
Cc1ccc(NC(=O)COc2ccc(Cl)cc2Cl)c([N+](=O)[O-])c1	i	-60
O=C(Cn1c(COc2ccccc2)nc2ccccc21)N1CCOCC1	i	-12
CCC(=O)N(C)C[C@@H]1Oc2cc(-c3cccc(C#N)c3)ccc2S(=O)(=O)N([C@H](C)CO)C[C@@H]1C	i	4
c1cncc(-c2nn3c(C4COc5ccccc5O4)nnc3s2)c1 (stereo not given)	i	3
C[C@@H]1CN([C@@H](C)CO)C(=O)c2cc(C3=CCCC3)cnc2O[C@@H]1CN(C)C(=O)CN(C)C	i	nt
Cc1nnc(SCC(=O)Nc2ccc(OC(F)(F)F)cc2)s1	i	1
N#Cc1cccc(NC(=O)CCCN2C(=O)c3ccccc3C2=O)c1	+	12
COC(=O)Nc1sc2c(c1C(=O)NCc1ccco1)CCCC2	+	-7
C[C@H](CO)N1C[C@H](C)[C@@H](CN(C)C)OCCCC[C@H](C)Oc2ccc(NC(=O)CCCN(C)C)cc2C1=O	i	3
FC(F)(F)Oc1ccc(Nc2n[nH]c(=S)s2)cc1	i	75*
COc1ccc(NC(=S)NCCc2ccccc2OC)c(OC)c1	+	17
COc1ccc(-c2cnc3c(c2)C(=O)N([C@H](C)CO)C[C@@H](C)[C@@H](CN(C)C(=O)NC2CCCC2)O3)cc1	i	nt
O=C(Cc1ccccc1[N+](=O)[O-])Nc1ccccc1CO	i	-14
O=C(NS(=O)(=O)c1ccc(NC(=O)C2COc3ccccc3O2)cc1)c1ccccc1 (stereo not given)	i	-3
Cc1ccc2nc(-c3ccc(NC(=O)COc4ccc([N+](=O)[O-])cc4)cc3)sc2c1	i	70*
CCn1c(SCC(=O)Nc2cccc(Br)c2)nnc1-c1ccc(OC)cc1	i	-20
C=CCNc1nc(N)c(C(=O)Nc2cc(C)on2)s1	i	70*
CCOc1ccccc1CNCc1ccccn1	i	10
COc1ccc(OC(C)C(=O)Nc2cc([N+](=O)[O-])ccc2C)cc1 (stereo not given)	i	27
SMILES	ID4 SMM	mut p53 react
COc1ccc(NC(=O)c2ccco2)cc1NC(=O)C(C)Oc1ccc(Cl)cc1Cl (stereo not given)	i	-9
COc1ccc(NC(=O)C23CC4CC(C2)CC(C(=O)Nc2ccc(OC)cc2OC)(C4)C3)c(OC)c1	i	-4
O=C(N[C@H]1CC[C@@H](CC(=O)N2CCN(c3ccccc3)CC2)O[C@@H]1CO)c1ccncc1	i	nt
COc1ccccc1NC(=O)COc1ccc(CO)cc1Cl	i	165*
COc1ccccc1OCC(=O)Nc1cc(-c2nc3ccccc3[nH]2)ccc1C	+	15
Cc1cc(NC(=O)c2nn3cccnc3c2Cl)no1	i	5
O=C(COc1ccccc1[N+](=O)[O-])Nc1ccc2oc(-c3ccc(F)cc3Cl)nc2c1	i	51*
N#Cc1ccc(NC(=O)CCN2C(=O)c3ccccc3C2=O)cc1	i	39
Cc1noc(C)c1NC(=O)Nc1ccc2c(c1)C(=O)N([C@H](C)CO)C[C@H](C)[C@@H](CN(C)C(=O)Nc1c(C)noc1C)OCCCC[C@@H](C)O2	i	6
Cc1ccc2nsnc2c1S(=O)(=O)N1CCN(CCc2ccccc2)CC1	i	-1
Cc1noc(C)c1S(=O)(=O)Nc1ccc2c(c1)C(=O)N([C@H](C)CO)C[C@H](C)[C@@H](CN(C)C(=O)NC(C)C)OCCCC[C@H](C)O2	i	-5
NS(=O)(=O)c1ccc(NC(=S)NCc2cccnc2)cc1	i	-14
CSc1ccc(C2C(C(=O)c3sc(C)nc3C)C(=O)C(=O)N2Cc2cccnc2)cc1 (stereo not given)	+	28
C[C@H](CO)N1C[C@H](C)[C@@H](CN(C)C(=O)Nc2cccc3ccccc23)Oc2ccc(NC(=O)CCCN(C)C)cc2C1=O	+	6
COc1c(N2CCNC(C)C2)c(F)cc2c(=O)c(C(=O)O)cn(C3CC3)c12 (stereo not given)	+	nt
CC(OC1OC(CO)C(O)C(O)C1O)C1C(O)CC2C3CCC4=CC(=O)CCC4(C)C3CCC21C (stereo not given)	i	3
C[C@H](CO)N1C[C@H](C)[C@H](CN(C)C(=O)Nc2ccccc2)Oc2ccc(NC(=O)CCCN(C)C)cc2C1=O	i	6
C[C@@H]1CN([C@@H](C)CO)C(=O)c2cc(NC(=O)c3ccncc3)ccc2O[C@@H](C)CCCCO[C@H]1CN(C)C(=O)Nc1cccc2ccccc12	i	-79
COc1ccc(NC(=O)CSc2nnc(-c3ccccc3)c(-c3ccccc3)n2)cc1	i	7
C[C@H](CO)N1C[C@H](C)[C@H](CN(C)Cc2ccc(-c3ccccc3)cc2)Oc2cc(C#C[C@@H](C)O)ccc2S1(=O)=O	i	-43
C[C@@H]1CN([C@H](C)CO)C(=O)c2cc(-c3ccncc3)cnc2O[C@@H]1CN(C)C(=O)C1CCOCC1	+	13
CC(C)NC(=O)N(C)C[C@@H]1OCCCC[C@@H](C)Oc2ccc(NC(=O)Nc3ccc(C(F)(F)F)cc3)cc2C(=O)N([C@@H](C)CO)C[C@@H]1C	+	-41
C[C@H]1CN([C@@H](C)CO)C(=O)CCCn2cc(nn2)CO[C@@H]1CN(C)CC1CCCCC1	+	nt
COc1cc(CNC2CCCC2)ccc1OCC(N)=O	i	4
COc1cc2ncnc(Nc3ccc(Oc4ccccc4)cc3)c2cc1OC	i	nt
SMILES	ID4 SMM	mut p53 react
C[C@@H]1CN([C@@H](C)CO)C(=O)Cc2cc(NS(=O)(=O)c3cccs3)ccc2O[C@H]1CN(C)S(=O)(=O)c1ccccc1	i	3
Cc1ccc(S(=O)(=O)NC(C)C(=O)Nc2ccc(F)c(Cl)c2)cc1 (stereo not given)	i	2
Cc1cc(OCC(=O)NCc2ccccn2)c(C)cc1Br	i	119*
O=C(CSc1nnnn1-c1ccccc1)Nc1cccc(C(=O)O)c1	i	-8
COc1cc(/C=C/c2ccc(OC)cc2OC)cc(OC)c1	i	121*
CCc1cc2c(SCC(=O)c3ccc(C)cc3)ncnc2s1	i	65*
O=C(COc1ccc(Cl)cc1Cl)Nc1cccc(-c2nnc(-c3ccccc3)o2)c1	i	39
COc1ccc(C2(O)c3ccccc3NC(=O)C2O)cc1 (stereo not given)	nt	4
CO[C@H](CN(C)Cc1cc(F)ccc1F)[C@@H](C)CN(C(=O)Nc1ccc(C(F)(F)F)cc1)[C@H](C)CO	i	nt
C[C@H](CO)N1C[C@H](C)[C@@H](CN(C)Cc2ccc(C(=O)O)cc2)Oc2c(NC(=O)Nc3ccc(C(F)(F)F)cc3)cccc2C1=O	i	-8
CN(CC(=O)Nc1ccccc1C(F)(F)F)S(=O)(=O)c1ccc(F)cc1	i	-6
COc1ccccc1NC(=O)CSc1nnc(-c2ccc(Cl)cc2)o1	i	89*
C[C@H]1CCCCO[C@H](CN(C)C(=O)CCC(F)(F)F)[C@@H](C)CN([C@@H](C)CO)C(=O)c2cc(NC(=O)CCC(F)(F)F)ccc2O1	i	1
CC(Oc1ccc(Cl)cc1Cl)C(=O)Nc1cccc(-c2nnc(-c3ccccc3)o2)c1 (stereo not given)	i	81*
COc1ccc(CN(C)C[C@H]2Oc3ccc(NC(=O)C4CCCCC4)cc3CC(=O)N([C@@H](C)CO)C[C@H]2C)cc1	nt	4
O/N=C1/CC(O)(C(F)(F)F)Oc2ccccc21 (stereo not given)	i	-5
CNC[C@H]1Oc2ccc(NC(=O)c3ccncc3)cc2C(=O)N([C@H](C)CO)C[C@@H]1C	+	7
Cc1ccc(-c2nnc(N3CCN(C(=O)CSc4nc(C)cc(C)n4)CC3)c3ccccc23)cc1	+	-11
CC(Oc1cccc(Cl)c1)C(=O)Nc1cc(C(=O)O)cc(C(=O)O)c1 (stereo not given)	i	-9

Compound activity: PubChem, Broad Institute
